Bioassay records deposited in PubChem by several laboratories.
Hits are enriched below; roughly 21% of the tested compounds scored in any of these assays.
CYP2C19 activ = activators of human cytochrome P450 2C19. P33261. recombinant CYP2C19, luciferin-H EGE luminescence; hits give high values; 0 = fully inhibited enzyme, 1 = untreated enzyme. activation factor at 5 µM. 96,000 tested, under 10 active. AID 1025;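 active means activation factor of at least 2 at 5 µM in the primary screen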
Target sequence (P33261 whole entry, looked up): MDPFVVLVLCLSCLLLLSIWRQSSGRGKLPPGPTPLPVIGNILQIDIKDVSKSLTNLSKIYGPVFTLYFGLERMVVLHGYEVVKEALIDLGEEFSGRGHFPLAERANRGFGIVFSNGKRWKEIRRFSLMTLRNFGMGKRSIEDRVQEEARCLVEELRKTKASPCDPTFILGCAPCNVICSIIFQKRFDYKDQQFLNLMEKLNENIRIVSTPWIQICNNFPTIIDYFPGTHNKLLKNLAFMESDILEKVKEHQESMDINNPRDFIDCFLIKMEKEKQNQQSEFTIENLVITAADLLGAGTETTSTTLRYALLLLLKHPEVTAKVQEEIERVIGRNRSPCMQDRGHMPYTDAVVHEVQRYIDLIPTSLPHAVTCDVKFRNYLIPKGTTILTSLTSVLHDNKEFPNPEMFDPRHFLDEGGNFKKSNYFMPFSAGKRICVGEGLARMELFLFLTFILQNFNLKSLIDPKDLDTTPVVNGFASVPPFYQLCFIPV
MRP1 act = activates MRP-1 | viability increase, % at 10 µM | AID 799 | 140,000 compounds, 0.61% hits | H69AR cells + doxorubicin, viability rescue, CellTiter-Glo;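 active means viability gain under doxorubicin at or above a set limit, the compound median plus 3 SD, cut at about 4.7% in these data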;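 further: MRP-1 overexpressing cells given doxorubicin 25 µM after compound pretreatment; 18-22 h compound pretreatment then 72 h with doxorubicin before readout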
CYP2C19 inhib = inhibitors of human CYP2C19 | P33261 | CYP2C19 Supersomes, luciferin-H EGE luminescence, 30 min | inhibition, % at 5 µM | 96,000 compounds, 21% hits;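 active means CYP2C19 inhibition above a set limit at 5 µM in the primary screen, cut at about 50% in these data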
CYP2C9 act = increases human cytochrome P450 2C9 activity; P11712; recombinant CYP2C9, luciferin-H conversion, luminescence; hits give high values; factor 1 = untreated enzyme, 0 = blocked; activation factor at 5 µM; 96,000 compounds, 1.4% hits; AID 1024;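 active means activation factor of 2 or more for CYP2C9 at a 5 µM dose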
CYP2C9 inhib = blocks human cytochrome P450 2C9. P11712. CYP2C9 Supersomes, luciferin-H conversion, luminescence. inhibition, % at 5 µM. 96,000 compounds, 20% hits. AID 777;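 active means blocking of liver enzyme CYP2C9 beyond about 50% at 5 µM, limit read from the data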
MRP resist rev = reverses drug resistance mediated by MRP; H69AR cells + 2 uM doxorubicin, CellTiter-Glo, 72 h; differential viability (reversal), % at 10 µM; 85,000 compounds, 0.04% hits;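 active means viability drop by adding the cancer drug above about 55%, with treated viability meeting a 40% cutoff, limit read from the data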;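 further: larger differential means the compound sensitizes cells more to doxorubicin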
Numbers stand for hits; - = inactive; . = not tested or not shown.

SMILES	CYP2C19 activ	MRP1 act	CYP2C19 inhib	CYP2C9 act	CYP2C9 inhib	MRP resist rev
Cc1ccc(SCCNS(=O)(=O)c2ccc3c(c2)OCCO3)cc1	.	-	.	.	.	-
c1ccc2c(c1)ncn2CCCCOc1ccc2c(c1)CCC2	-	-	-	-	-	-
NC(=O)CN(c1ccc(Cl)cc1)S(=O)(=O)c1ccccc1	.	-	.	.	.	.
OCc1csc(=Nc2ccccc2)n1-c1ccccc1	-	-	87.9	-	-	-
CCC(C)(c1ccc(C(=O)OC)s1)c1ccc(C(=O)OC)s1	-	-	98	-	98	-
CCCCn1c(NCc2ccccc2NS(=O)(=O)c2ccc(C)cc2)nc2ccccc21	-	-	-	-	50	.
COc1ccc(N(C(=O)C(C)C)S(=O)(=O)c2ccc(Cl)cc2)cc1	-	-	96.6	-	88.2	-
COC(=O)C(NC(=O)C(CC(C)C)NC(=O)C1CCC(C)CC1)C(C)C (stereo not given)	-	-	-	-	-	-
COc1cccc(NC(=O)CSc2ncnc3c2cnn3Cc2ccccc2)c1	-	-	-	-	-	-
NC1=NC(c2ccc(F)cc2)n2c(nc3ccccc32)N1 (stereo not given)	-	-	67	-	-	-
CCOc1ccc(C(=O)NCc2cccs2)cc1	-	-	66.9	-	-	-
O=C(c1ccncc1)N(c1ccc2oc3c(c2c1)CCCC3)S(=O)(=O)c1ccc(F)cc1	.	-	.	.	.	.
S=c1[nH]nc(CCc2ccccc2)n1-c1ccccc1	.	-	.	.	.	.
CC(=O)ON1C(C)(C)Cc2noc(N)c2C1(C)C	-	-	-	-	-	-
CCNC(=S)NNC(=O)c1cccc(Br)c1	-	-	-	-	-	.
COc1ccccc1-n1cnc2cc(NCc3ccco3)ccc21	-	-	93	2	-	-
O=C(Cn1cc(S(=O)(=O)Cc2ccccc2)c2ccccc21)Nc1ccccc1	.	-	.	.	.	.
Cc1ccc(S(=O)(=O)N2CCC(=O)N(CCOCc3ccc(F)cc3)CC2)cc1	.	-	.	.	.	.
Cc1csc(SCC(=O)Nc2sc3c(c2C#N)CCC3)n1	-	-	-	-	69	-
N#CC1=C(N)N(c2ccccc2)C(c2cccc([N+](=O)[O-])c2)C1(C#N)C#N (stereo not given)	-	-	-	-	53	-
O=C1OCCC1Sc1nc2ccccc2n1Cc1ccccc1 (stereo not given)	-	-	81.9	-	54.8	-
CCCCNC(=O)C1=C(N)C(C(=O)Nc2ccc(C)c(S(=O)(=O)N3CCCCC3)c2)SC1=Nc1ccc(C)cc1C (stereo not given)	-	-	-	-	79	.
Cc1ccc(CSc2nnc(-c3ccco3)o2)cc1	-	-	-	-	62.6	-
CC(C)n1nnnc1SCC(=O)Nc1ccccc1N1CCOCC1	-	-	56	-	-	-
Cc1ccc(C(=O)CSC2=NC(N)=C(C#N)C3(CCCCC3)C2C(N)=O)cc1 (stereo not given)	-	-	-	-	-	-
SMILES	CYP2C19 activ	MRP1 act	CYP2C19 inhib	CYP2C9 act	CYP2C9 inhib	MRP resist rev
C#CCSc1nc2ccccc2n1C(=O)c1ccc(S(=O)(=O)N2CCCCC2)cc1	.	-	.	.	.	.
CCOC(=O)n1c(=O)oc2ccccc21	-	-	-	-	-	-
c1ccc(-c2noc(CSc3nc4ccccc4o3)n2)cc1	-	-	-	-	-	-
Cc1cc(C)nc(SCC(=O)Nc2ccccc2[N+](=O)[O-])n1	-	-	-	-	-	.
CC1CN(C(=S)NC(=O)c2ccc([N+](=O)[O-])cc2)CC(C)O1 (stereo not given)	-	-	-	-	-	.
O=C(Nc1ccccc1)c1ccccc1OCc1cccc([N+](=O)[O-])c1	.	-	.	.	.	.
Cc1ccc(/C(C#N)=C\c2cn(C)c3ccccc23)cc1	-	-	80	-	92	-
CCn1nnc(NC(=O)c2ccccc2Br)n1	-	-	-	-	-	-
c1ccc2c(-c3ccncc3)c[nH]c2c1	-	-	85.3	-	93.4	-
COc1cc(C(=O)NCC2CCCO2)cc(OC)c1OC (stereo not given)	.	-	.	.	.	-
O=C(COc1ccc(-c2nnco2)cc1)N1CCN(S(=O)(=O)c2ccccc2)CC1	-	-	84	-	67	-
O=C(O)Cc1ccc(C(=O)c2ccccc2F)s1	-	-	50	-	-	-
CCCCCCC1CCC(C(=O)NC(CCSC)C(=O)NC(C(=O)OC)C(C)C)CC1 (stereo not given)	-	-	85.5	-	-	-
CCn1c(SCC(=O)NCCOC)nc2sc3c(c2c1=O)CCCC3	-	-	-	-	80	-
Cc1cc(C)cc(OCC(=O)Nc2ccc(N3CCN(C(=O)c4ccco4)CC3)cc2)c1	-	-	-	-	-	.
COc1cc(OC)cc(C(=O)Nc2cccc(C(C)=O)c2)c1	-	-	71	-	76	-
O=S(=O)(c1ccc(NC2CCCCC2)cc1)N1CCOCC1	-	-	-	-	-	-
COc1ccc(-c2nnc(SC3CCOC3=O)n2C2CCCCC2)cc1OC (stereo not given)	-	-	-	-	-	-
